Screening results (PubChem BioAssay)
Hits are enriched below; roughly 1.7% of the tested compounds scored in any of these assays.
GLP1R ag = GLP-1 receptor (human) agonism; P43220; HEK293 GLP-1R CRE-luciferase, luminescence, 4-6 h; cells express a hypersensitive GLP-1R form; Potency, µM (highest dose often 45.6 µM), for the others: at the highest dose activation, actives largely listed as activators; 380,000 compounds, 0.007% hits; AID 624172; also: % of control where 0% means no effect
Target sequence (P43220 whole entry, looked up): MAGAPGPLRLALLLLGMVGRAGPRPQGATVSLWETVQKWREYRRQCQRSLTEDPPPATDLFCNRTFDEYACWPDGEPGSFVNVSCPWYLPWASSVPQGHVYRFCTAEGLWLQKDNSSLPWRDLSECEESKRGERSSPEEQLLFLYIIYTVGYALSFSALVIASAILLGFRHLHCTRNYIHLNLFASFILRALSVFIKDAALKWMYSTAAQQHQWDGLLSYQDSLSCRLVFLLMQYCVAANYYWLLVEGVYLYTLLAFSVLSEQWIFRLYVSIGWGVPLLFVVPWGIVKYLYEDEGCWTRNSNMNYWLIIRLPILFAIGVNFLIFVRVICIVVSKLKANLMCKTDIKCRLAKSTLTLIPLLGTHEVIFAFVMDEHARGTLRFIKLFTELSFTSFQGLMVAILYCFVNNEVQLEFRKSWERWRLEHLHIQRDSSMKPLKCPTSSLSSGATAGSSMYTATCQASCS
GLP1R cytotox = cytotoxicity in counter-screen for GLP-1R inverse agonists; Potency, µM (titrated, usually from 38.3 µM), for inactives: top-dose activity change, negative = inhibition, most hits filed as inhibitors; HEK293 cAMP-luciferase reporter cells, luminescence, 24 h; AID 624418; 410,000 compounds, 0.13% hits;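 also: loss of luciferase light is scored as toxicity; % is scaled to controls: 0 for no effect and ±100 for the full control effect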
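Luminescence readout: signal drop marks cytotoxicity. Plated cells grew 12 h at 37 °C, 5% CO2, received 23 nL compound for 24 h, then got luciferase reagent, read after 12 min at RT.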
GLP1R inv ag = inverse agonists of human GLP-1 receptor | P43220 | HEK293 GLP-1R CRE-luciferase, luminescence, 24 h; GLP-1R form is constitutively active | Potency, µM (series often up to 38.3 µM), without a hit: at the highest dose activity change, negative = inhibition, hits mostly inhibitors | 410,000 compounds, 1.6% hits; also: % is scaled to controls: 0 for no effect and ±100 for the full control effect; nearly all actives have a fitted effect of over 55% in size
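Cells are plated, allowed 12 hours at 37 deg C, then treated with compounds for 24 hr before luciferase detection reagent is added and luminescence is read after 12 min at room temperature. The HEK293 line carries constitutively active GLP-1R with a cAMP-responsive reporter.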
An asterisk follows results filed as active; ? = inconclusive; . = no result given; [ ] = another dose, or the depositor's remark. Calls follow the shape of the dose curve; as a rule, active = well fitted curve in the direction sought with a large enough effect; inconclusive = small, poorly fitted or top-dose-only effect, or another doubt; inactive = no such curve, though single readings can be large; an effect the other way counts as inactive or inconclusive. Potency is read from the fitted curve at half-maximal effect.

SMILES	GLP1R ag	GLP1R cytotox	GLP1R inv ag
Cc1ccc(NC(=O)C(Cc2ccccc2)n2cccc2)cc1 (stereo not given)	5.6%	-4.6%	?
CCOCCCNC(=O)c1ccc(-n2c(-c3ccccc3)cc3c2CCCCC3)cc1	.	2.2%	0.1%
Cc1ccc(CN2CCSc3ccc(C(=O)Nc4cc(C)cc(C)c4)cc32)cc1	.	5.2%	?
COc1ccc(Cl)cc1NC(=O)CN(C)C(C)C(=O)NC(=O)NC1CCCCC1 (stereo not given)	-15.0%	?	3.16µM*
CCCCCC(=O)N1C[C@H](n2cc(-c3ccc(F)cc3)nn2)[C@@H](O)C[C@@H]1c1ccc(Cl)cc1	-3.7%	?	10µM*
CCCSc1cc(N2CCN(C)CC2)nc(-c2ccc(OC)cc2)n1	2.5%	-0.9%	8.91µM*
Cc1cc(N2CCN(c3cccc(C)c3C)CC2)n2nc(C)c(-c3ccc(Cl)cc3)c2n1	-2.1%	18.9%	6.9%
Nn1c(SCC(=O)Nc2ccccc2Br)nnc1-c1ccco1	-0.4%	-2.2%	7.3%
Cc1ccccc1S(=O)Cc1ccc(C(=O)NC2CC2)o1 (stereo not given)	-4.5%	5.9%	8.4%
O=C(N/N=C/c1cn(CCOc2ccccc2)c2ccccc12)c1ccncc1	3.0%	-7.9%	-18.7%
CCCc1cc(=O)[nH]c(SCC(=O)N2CCN(c3ccccc3OC)CC2)n1	.	1.5%	4.7%
Cc1cc(C)cc(Nc2nc(-c3ccc(S(=O)(=O)N4CCCC4)cc3)cs2)c1	1.4%	-17.8%	3.55µM*
CC(C)/C=N/Nc1nc(-c2ccc(Br)cc2)cs1	-4.8%	-6.3%	5.62µM*
CCCCN(C)C(=S)Nc1ccc2nc(N3CCN(CC)CC3)cc(C)c2c1	1.7%	-1.2%	?
Cc1ccc(S(=O)(=O)Nc2ccc(S(=O)(=O)Nc3nccs3)cc2)cc1C	8.1%	-7.6%	7.1%
Clc1ccc(Cn2ncc3c(N4CCCC4)ncnc32)cc1	14.5%	-4.4%	31.6%
CCc1cccc(CC)c1NC(=S)NCCc1c(C)[nH]c2ccccc12	3.0%	?	10µM*
CSCC[C@H](N)C(=O)NC[C@H]1CC[C@H](C(=O)N[C@@H](Cc2ccccc2)C(=O)O)CC1	-1.7%	5.6%	-11.6%
COc1ccc(Cl)cc1NC(=O)CN(C)C(=O)Cn1cnnn1	-2.9%	-2.2%	11.0%
O=C(CSc1cn(CC(=O)N2CCCCC2)c2ccccc12)NCc1ccccc1Cl	.	-14.6%	?
CCN(C(=O)Cn1c(Cl)nc2c1c(=O)n(C)c(=O)n2C)C1CCCCC1	-0.7%	-3.2%	-10.5%
CCOC(=O)N1CCN(C(=O)Cn2nc(-c3ccc(Cl)cc3)ccc2=O)CC1	-3.6%	-10.8%	?
Cc1ccc(NC(=O)CN(C)C(=O)c2ccccc2Sc2ccccc2C#N)cc1	8.0%	-1.6%	?
Cn1cnc(S(=O)(=O)NC2CCN(Cc3ccccc3)CC2)c1	3.4%	1.4%	5.4%
CSc1ncc(CN2CCc3c([nH]c4ccccc34)C2c2cccc(C)n2)cn1 (stereo not given)	-1.4%	3.8%	5.8%
SMILES	GLP1R ag	GLP1R cytotox	GLP1R inv ag
Cc1ccc(Nc2ccccc2)cc1	4.0%	-20.2%	-21.2%
OC[C@@H]1CN(Cc2ccc(-c3ccccc3)cc2)C[C@H](n2cnc3c(NC4CC4)ncnc32)O1	13.8%	-5.1%	-9.3%
COc1cccc(CN(C)C(=O)c2cccnc2SC)c1OC	-6.9%	0.5%	10.0%
CCC(=O)N1c2ccccc2CC1C(=O)NCCc1ccccc1C (stereo not given)	.	10.5%	-7.6%
Cc1noc(C)c1COC(=O)c1cccc(S(=O)(=O)N2CCOCC2)c1	24.7%	0.7%	1.9%
CC(C)Oc1ccc(C(CCN)C2CCCCC2)cc1 (stereo not given)	-1.0%	?	10µM*
Cc1cc(NCCCN2CCOCC2)n2nc(C)c(-c3ccccc3)c2n1	25.8%	-0.2%	4.47µM*
NC(=S)NN=C1CCCCCCCCC1	11.7%	4.47µM*	2.82µM*
Cc1ccc(NC(=O)CN(C)C2CCCCC2)cc1Cl	23.6%	-7.8%	?
O=C(NCCN1C(=O)S/C(=C\c2ccccc2F)C1=O)C1=COCCO1	5.7%	-29.4%	1µM*
COc1cc2ccccc2cc1C(=O)N1CCc2ccccc21	2.2%	?	7.94µM*
CC(C)=NNc1cnnc2ccc([N+](=O)[O-])cc12	3.6%	-13.2%	2.1%
CCn1c(SCC(=O)c2cc(C)n(C)c2C)nnc1-c1ccccc1	-5.7%	-14.0%	-26.7%
O=C(NCc1ccco1)c1ccc(OC2CCN(Cc3ccccn3)CC2)cc1	25.1%	-4.9%	-15.6%
CCCCCCCCCCCCCCCC(=O)OCC(O)C1OC(=O)C(O)=C1O (stereo not given)	2.6%	.	.
Cc1ccccc1NC(=S)N(CCc1c(C)[nH]c2ccc(F)cc12)Cc1cccnc1	21.4%	-4.2%	?
CC(C)(C)n1nnnc1C(c1cc2ccccc2o1)N1CCOCC1 (stereo not given)	-3.9%	-2.2%	15.1%
COc1ccccc1C(=O)N(Cc1ccccc1)c1ccc(C)cc1	-3.3%	-6.1%	?
Cc1ccc(C)n1-n1cnc2sc3c(c2c1=O)CCCCC3	2.9%	78.1%	?
COc1ccc(CCN(C(=O)C(F)(F)F)C(C(=O)NC2CCCCC2)c2ccc(C)s2)cc1 (stereo not given)	-0.3%	-12.0%	?
CC(C)CC(NC(=O)CNC(=O)C(Cc1ccc(O)cc1)NC(=O)C(CO)NC(=O)C(Cc1c[nH]c2ccccc12)NC(=O)C(Cc1cnc[nH]1)NC(=O)C1CCC(=O)N1)C(=O)NC(CCCN=C(N)N)C(=O)N1CCCC1C(=O)NCC(N)=O (stereo not given)	-2.6%	.	.
O=c1c2c(nc(NCCO)n1CC1CCCCC1)-c1ccccc1CC21CCCC1	0.9%	?	3.98µM*
COc1cccc(NC(=O)COc2cccc3c2CCNC3=O)c1	-9.3%	2.5%	25.8%
CC1C(=NO)C(C)C(c2ccccc2)NC1c1ccccc1 (stereo not given)	-3.4%	6.4%	0.0%
O=C(CN1CCN(c2ccccc2F)CC1)NC(=O)NC1CCCCC1	19.2%	0.5%	?
SMILES	GLP1R ag	GLP1R cytotox	GLP1R inv ag
O=C(/C=C/NNC(=O)c1ccccc1)c1ccccc1	-4.0%	3.16µM*	?
COc1ccc2cc(Br)ccc2c1CC(=O)NC(C)(C)C	1.7%	3.1%	12.6µM*
S=C(N/N=C/c1cccc2ccccc12)Nc1cccc(Cl)c1	14.1%	-8.4%	?
O=C(CSc1ncnc2c1nnn2Cc1ccccc1)NC1CCCC1	-1.6%	-3.2%	-17.4%
COc1ccc(OCCN2CCC(C(=O)NC(c3ccccc3)c3ccc4ccccc4n3)CC2)cc1 (stereo not given)	-6.0%	?	?
O=C(NCc1cccnc1)/C(=C\c1ccc(-c2cccc(Cl)c2)o1)S(=O)(=O)c1ccccc1	-24.1%	?	2µM*
Cc1ccc(C)c(C(C)NC(=S)NC2CCCCC2)c1 (stereo not given)	0.8%	-25.2%	2.82µM*
O=C(Nc1cccc(Cl)c1)c1ccc2c(c1)CCN2S(=O)(=O)c1ccccc1	.	-6.9%	2.51µM*
Cc1cccc(-c2nc(CN3CCCC(C(=O)NC4CCCCCC4)C3)c(C)o2)c1 (stereo not given)	-1.0%	?	?
